# Reference: PubChem BioAssay
# Unmarked numbers belong to inactive results. The source made the active and inactive calls.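 The calls were made as follows, unless noted: active = mean inhibition above 46.68%, the untreated control wells mean plus 3 SD; inactive = the rest.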
# Legend:
# [1] = target: Nuclear receptor coactivator 1 (Homo sapiens) (UniProt Q15788); test: NCOA1 GAL4-fusion reporter inhibition – cell-based, luminescence, quadruplicate, confirmation (AID 588820); conditions: HEK293 GAL4-SRC1 luciferase reporter, at 3.6 µM, hits give high values;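 also: 0% = DMSO wells and 100% = gossypol 36 µM treated wells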
# [2] = repression of VP16-driven luciferase reporter – cell-based, luminescence, high throughput, counter-screen for SRC1 inhibitor project (AID 588824; in the data active = inhibition above about 25%); conditions: cell-based VP16 transactivation luciferase luminescence; at 3.6 µM; hits give high values
# Sequence of Nuclear receptor coactivator 1 (Homo sapiens) (Q15788 whole entry, looked up, the tested form may be a part): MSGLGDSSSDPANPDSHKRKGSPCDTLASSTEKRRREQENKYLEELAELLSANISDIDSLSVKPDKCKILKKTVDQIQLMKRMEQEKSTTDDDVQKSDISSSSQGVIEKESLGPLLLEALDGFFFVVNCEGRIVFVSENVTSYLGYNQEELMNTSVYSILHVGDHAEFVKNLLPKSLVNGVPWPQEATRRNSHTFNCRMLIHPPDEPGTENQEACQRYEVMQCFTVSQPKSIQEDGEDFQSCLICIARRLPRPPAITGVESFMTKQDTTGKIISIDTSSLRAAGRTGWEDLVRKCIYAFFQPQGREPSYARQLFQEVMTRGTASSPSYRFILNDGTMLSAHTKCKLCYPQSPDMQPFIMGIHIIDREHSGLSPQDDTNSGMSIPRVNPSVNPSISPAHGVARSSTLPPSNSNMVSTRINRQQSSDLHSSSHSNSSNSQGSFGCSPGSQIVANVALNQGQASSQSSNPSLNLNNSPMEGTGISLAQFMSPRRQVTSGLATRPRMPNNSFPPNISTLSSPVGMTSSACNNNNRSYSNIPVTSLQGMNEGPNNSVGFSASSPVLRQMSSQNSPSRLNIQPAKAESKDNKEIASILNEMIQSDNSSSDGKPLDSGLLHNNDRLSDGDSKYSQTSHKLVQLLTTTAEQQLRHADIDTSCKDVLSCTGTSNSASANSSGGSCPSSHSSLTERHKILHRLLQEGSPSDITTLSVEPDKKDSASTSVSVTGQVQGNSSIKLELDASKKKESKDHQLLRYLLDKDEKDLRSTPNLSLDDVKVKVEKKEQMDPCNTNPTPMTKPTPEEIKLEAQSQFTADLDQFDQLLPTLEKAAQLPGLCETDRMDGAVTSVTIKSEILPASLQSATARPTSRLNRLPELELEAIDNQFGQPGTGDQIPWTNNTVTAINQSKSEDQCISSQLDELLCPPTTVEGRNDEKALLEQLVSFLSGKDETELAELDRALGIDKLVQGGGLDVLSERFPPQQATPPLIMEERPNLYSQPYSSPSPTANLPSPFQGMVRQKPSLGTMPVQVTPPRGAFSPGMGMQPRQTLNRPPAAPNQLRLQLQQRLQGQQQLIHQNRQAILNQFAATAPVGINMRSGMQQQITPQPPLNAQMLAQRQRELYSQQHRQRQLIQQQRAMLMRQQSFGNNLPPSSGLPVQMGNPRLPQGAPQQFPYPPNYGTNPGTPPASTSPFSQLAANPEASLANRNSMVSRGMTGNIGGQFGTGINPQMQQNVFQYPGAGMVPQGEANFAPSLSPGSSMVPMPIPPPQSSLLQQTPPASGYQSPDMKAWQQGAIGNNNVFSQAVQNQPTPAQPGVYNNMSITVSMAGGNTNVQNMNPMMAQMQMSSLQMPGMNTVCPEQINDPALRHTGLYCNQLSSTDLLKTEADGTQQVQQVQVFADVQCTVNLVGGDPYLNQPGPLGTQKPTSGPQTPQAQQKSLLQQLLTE
SMILES,inhibition [1] [%],inhibition [2]
Cc1sc2ncnc(N3CCN(C(=O)c4ccco4)CC3)c2c1C,-0.07,7.79%
Nc1nc(Cl)nc2ccc(Br)cc12,-6.1,-0.41%
Cc1ccc(S(=O)(=O)CC(CN2CCCCC2)N2CCCCC2)cc1 (centres undefined),4.8,-1.35%
CC(C)N(C)c1ncnc2c1ncn2[C@H]1CN(Cc2ccncc2)C[C@@H](CO)O1,-19.9,-7.41%
CC(=O)N1CN(C2CCCC2)Cc2c1sc1c2CCCC1,6.63,14.4%
Cc1cccc(NC(=O)C2CCN(S(=O)(=O)c3ccc4c(c3)OCCCO4)CC2)n1,-23.6,17.2%
O=C(c1ccccc1)C1CCN(C(=O)c2ccc(Cl)cc2)CC1,7.58,5.47%
COc1ccc(C(C(=O)NCC2CCCO2)N(Cc2cccs2)C(=O)c2snc(C(N)=O)c2N)cc1 (centres undefined),-52.6,-8.57%
O=C(Nc1ccc(F)cc1F)c1c(C(F)(F)F)ccnc1Oc1cccc(C(F)(F)F)c1,-2.06,-3.8%
CC(C)Nc1ccc(Nc2ccnc3cc4ccccc4cc23)cc1,29.3,38% (active)
COc1ccc(CNC(=O)c2ccc(N3CCC4(CC3)CC(c3ccc(Cl)cc3)=NO4)c([N+](=O)[O-])c2)cc1,6.27,28.2% (active)
CCCNC(=O)C1(C)CCCN(Cc2cccc(C#N)c2)C1 (centres undefined),36.4,26% (active)
